The source made the active and inactive calls. The rule behind the calls is not given here.

A short description of the first experiment: sensitizers of A549 cells to miR-34 induction, primary screen, imaging, A549 dox-inducible miR-34, nuclei and caspase counts (AID 1347080). The note with it: A549 miR-34 inducible, Hoechst nuclei count, 48 h; measured here: total cells without miR-34 induction.
With `CC(C)(CO)C(O)C(=O)NCCC(=O)O` (stereo not given), the cell count turned out to be 9770.

In the case of `CCC(=O)O[C@H]1CCC2C3CCc4cc(O)ccc4C3CC[C@@]21C` (stereo not given in full), the cell count is 11500.

Regarding `CC/C=C\C/C=C\C/C=C\C/C=C\C/C=C\CCCC(=O)OCC`, the cell count worked out at 11400.

With `Oc1cc(O)c2c(c1)OC(c1ccc(O)c(O)c1)C(O)C2` (stereo not given), the cell count came out at 10500.

For `CC[N+]1(C)[C@@H]2CC[C@H]1CC(OC(=O)[C@H]1CCC(C(=O)OC3C[C@H]4CC[C@@H](C3)[N+]4(C)CC)(c3ccccc3)c3ccccc31)C2` (stereo not given in full), the cell count amounted to 10100.

Consider `CCC(C)N1CCC2(CC1)N=c1c(c3c4c5c(C)c(O)c3c(O)c1=NC(=O)/C(C)=C/C=C/[C@H](C)[C@H](O)[C@@H](C)[C@@H](O)[C@@H](C)[C@H](OC(C)=O)[C@H](C)[C@@H](OC)/C=C/O[C@@](C)(O5)C4=O)N2` (stereo not given in full), for which the cell count was determined as 8810.

For `CCC(C)[C@H]1O[C@]2(CC[C@@H]1C)C[C@@H]1C[C@@H](C/C=C(\C)[C@@H](OC3C[C@H](OC)C(O[C@H]4C[C@H](OC)[C@@H](O)[C@H](C)O4)[C@H](C)O3)[C@@H](C)/C=C/C=C3\CO[C@@H]4[C@H](O)C(C)=C[C@@H](C(=O)O1)[C@]34O)O2` (stereo not given in full), the cell count was 4580.

As for `c1ccc(-c2[nH]ncc2-c2ccnc3ccccc23)nc1`, the cell count amounted to 5570.

On to `C[C@H]1[C@H](C)CC[C@]2(C(=O)O[C@@H]3O[C@H](COC4O[C@H](CO)[C@@H](OC5O[C@@H](C)[C@H](O)[C@@H](O)[C@H]5O)[C@H](O)[C@H]4O)[C@@H](O)[C@H](O)[C@H]3O)CC[C@]3(C)C(=CC[C@@H]4[C@@]5(C)C[C@@H](O)[C@H](O)[C@@](C)(CO)C5CC[C@]43C)[C@H]12` (stereo not given in full), for which the cell count came to 9340.

As to `CCOC(=O)Oc1c(OC)cc(C(=O)O[C@@H]2C[C@@H]3CN4CCc5c([nH]c6cc(OC)ccc56)[C@H]4C[C@@H]3[C@H](C(=O)OC)[C@H]2OC)cc1OC`, the cell count was 8100.

As to `CC(=O)N[C@@H]1[C@@H](O[C@H](C)C(=O)O)[C@H](O)[C@@H](CO)O[C@@H]1O`, the cell count was found to be 10000.

`OCCN1C[C@@H](O)[C@@H](O)C(O)C1CO` (stereo not given in full): the cell count was 14000.

`COc1cc2c(cc1OC)-c1[nH]nc(Nc3cccc(F)c3)c1C2`: the cell count was 1100.

Consider `CC(C)(C)NCC(O)COc1cccc2c1CC(O)C(O)C2` (stereo not given), for which the cell count was 10100.

For the compound `c1ccc2c3c([nH]c2c1)[C@H]1C2CCC([C@@H]4CCCN[C@H]24)N1CC3` (stereo not given in full), the cell count was 8710.

As to `CC12CCC3c4ccc(OC(=O)c5ccccc5)cc4CCC3C1CCC2O` (stereo not given), the cell count worked out at 11600.

Regarding `Oc1cccc(-c2nc(N3CCOCC3)c3sccc3n2)c1`, the cell count stood at 2750.

`CC(C)CC(=O)N[C@H](C(=O)NC(C(=O)NC(CC(C)C)[C@@H](O)CC(=O)N[C@@H](C)C(=O)N[C@@H](CC(C)C)[C@@H](O)CC(=O)O)C(C)C)C(C)C` (stereo not given in full): the cell count worked out at 13300.

Consider `CN1CC[C@]23c4ccccc4N[C@H]1[C@]21CCN(C)[C@H]3Nc2ccccc21`, for which the cell count turned out to be 10600.

For `COc1c2ccoc2nc2c(OC)c(OC[C@@H](O)C(C)(C)O)ccc12`, the cell count was 9850.

On to `CC1OC(O[C@H]2/C=C/C=C/C=C/C=C/C=C/C=C/C=C/[C@H](C)[C@@H](O)[C@@H](C)[C@H](C)OC(=O)CC(O)CC(O)CCC(O)C(O)CC(O)CC3(O)C[C@H](O)C(C(=O)O)C(C2)O3)C(O)[C@H](N)C1O` (stereo not given in full), for which the cell count is 11500.

For `C=Cc1c(C)c2cc3nc(cc4[nH]c(cc5nc(cc1[nH]2)C(C)=C5CCC(=O)O)c(CCC(=O)O)c4C)[C@@]1(C)C3=CC=C(C(=O)OC)C1C(=O)OC` (stereo not given in full), the cell count came to 9330.

Another experiment can be described thus: inhibitors of Cryptococcus chitosan production, flow cytometry, Cibacron Brilliant Red staining (AID 1347148).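 Note: compound exposure lasted three days at 37 degrees C.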 To be noted: Cryptococcus neoformans chitosan, stronger effect = lower value; at 10 µM unless noted. Background: Flow cytometry measures light scatter and fluorescence of single cells or particles in a stream.
For the compound `CCCCC/C=C\C/C=C\C/C=C\C/C=C\CCCC(=O)O[C@@H](COCCCCCCCCCCCCCCCC)COP(=O)([O-])OCC[N+](C)(C)C`, the fold fluorescence is 5.54 (inactive).

With `C[C@H]1CNCCN1S(=O)(=O)c1cccc2cnccc12`, the fold fluorescence was 3.94 [at 171.6 µM] (inactive).

For `CCCCC(C)(O)C/C=C/[C@H]1[C@H](CCCCCCC(=O)O)C(=O)C[C@@H]1O` (stereo not given in full), the fold fluorescence was 3.98 (inactive).

In the case of `CCCCCCCCCCCCCC[C@H](F)C(=O)O`, the fold fluorescence is 6.01 (inactive).

As for `CCCCC[C@@H](O)/C=C/[C@H]1[C@H](C/C=C\CCCC(=O)O)[C@@H](O)C[C@@H]1O`, the fold fluorescence was 4.53 (inactive).

For `COC(=O)C1=C(C)NC(C)=C(C(=O)OCCN(C)Cc2ccccc2)[C@H]1c1cccc([N+](=O)[O-])c1`, the fold fluorescence is 4.49 [at 104.3 µM] (inactive).

As to `N#Cc1cc2c(OC[C@@H](O)CN3CCN(C(c4ccccc4)c4ccccc4)CC3)cccc2[nH]1`, the fold fluorescence was 3.58 [at 107.2 µM] (inactive).

For the compound `Nc1ncnc2c1ncn2[C@@H]1CCCO1`, the fold fluorescence is 2.55 [at 243.6 µM] (inactive).

With `COC(C)(C)CCC[C@H](C)C/C=C/C(C)=C/C(=O)O`, the fold fluorescence was 5.1 (inactive).

With `CCOC(=O)C1=C(C)NC(=S)N[C@H]1c1cccc(O)c1`, the fold fluorescence is 3.63 [at 171 µM] (inactive).

With `COc1ccc(CCN(C)CCC[C@@](C#N)(c2ccc(OC)c(OC)c2)C(C)C)cc1OC`, the fold fluorescence was 7.65 [at 110 µM] (inactive).

Regarding `CN=C(NC#N)Nc1ccc(C2=NNC(=O)C[C@@H]2C)cc1`, the fold fluorescence was 7.2 [at 175.9 µM] (inactive).

Take `COC(=O)[C@H]1[C@@H]2C[C@@H]3c4[nH]c5ccccc5c4CCN3C[C@H]2CC[C@H]1O`: the fold fluorescence is 3.91 [at 141.1 µM] (inactive).

As to `CCCCC[C@@H](O)/C=C/[C@H]1[C@H](CC(=O)CCCCC(=O)O)[C@H](O)C[C@@H]1O`, the fold fluorescence is 4.59 (inactive).

For `O[C@H]1C=C2CCN3Cc4cc5c(cc4C(C23)[C@@H]1O)OCO5` (stereo not given in full), the fold fluorescence was 10.6 [at 174 µM] (inactive).

Regarding `C[C@@](O)(C(=O)Nc1ccc(S(=O)(=O)c2ccccc2)cc1)C(F)(F)F`, the fold fluorescence is 5.17 [at 133.9 µM] (inactive).

`CCCCC[C@@H](O)/C=C/[C@H]1[C@H](C/C=C\CCCC(=O)O)[C@H](O)C[C@H]1O`: the fold fluorescence is 4.85 (inactive).

On to `COC1=C2C[C@H](C)C[C@@H](OC)[C@@H](O)[C@H](C)/C=C(\C)[C@@H](OC(N)=O)[C@H](OC)/C=C\C=C(/C)C(=O)NC(=CC1=O)C2=O`, for which the fold fluorescence was 25.2 [at 89.2 µM] (inactive).

The values are drawn from PubChem BioAssay.
